Measurements from PubChem BioAssay (NCI).
This is part of a sample that, as a whole, favours compounds with a hit. Of some 83,000 tested, about 20% had one in any assay.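 Note: values are percent growth. 100 is the growth of untreated cells, values between 100 and 0 indicate rising inhibition; between -100 and 0 indicates cell death.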 A number with no mark means an inactive call. How the source made its calls: active means growth percent below 10; inactive means the rest.

Each molecule was assayed on HL-60(TB) leukemia (assay: NCI-60 one-dose screen, 48 h (100 = growth as untreated, 0 = no growth, -100 = all killed)). Details: 10 µM unless noted.

Compound | growth
CN(C)c1ccc(/C=C/c2nc3ccccc3c(=O)n2CC(=O)Nc2ccccc2)cc1 | 91.8%
C=C1CCC2C3(C)COC(c4ccc(F)cc4)OC3CCC2(C)C1CC(O)C1=CCOC1=O (configuration not stated) | 35.9%
O=C(Nc1nc2ccc([N+](=O)[O-])cc2s1)Nc1ccc(Cl)cc1Cl | 50.1%
COc1ccc(C(=O)c2c(N)c(C#N)cn2-c2ccc([N+](=O)[O-])cc2)cc1 | 97.5%
COc1c(F)ccc(C(=O)Nc2ccc3nc(NC(=O)C4CCCN(S(=O)(=O)c5ccc(C#N)cc5)C4)sc3c2)c1F (configuration not stated) | 115%
N#Cc1ccc(C(=O)CSc2nc3c(c(Nc4ccc(S(N)(=O)=O)cc4)n2)CCC3)cc1 | 101%
N=C1N=C(SCc2nc3ccccc3[nH]2)NC(=O)/C1=C/c1ccc(Cl)cc1 | 102%
